In all, about 210,000 compounds went through this assay and about 1,300 (0.62%) were called active.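 Rule for the calls: active = inhibition of 40% or more; inactive = the rest.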 Many of the other results were omitted from the sample, so actives are more common in it than they were.
molecular target: Kallikrein-5 (Homo sapiens) (UniProt Q9Y337); experiment: human KLK5 protease inhibitors, primary screen, biochemical, 1536-well (AID 873); settings: recombinant hK5, fluorogenic AMC substrate cleavage; at 5 µM; hits give high values;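 note: 0% = enzyme controls without compound and 100% = no-enzyme blanks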
Sequence (Q9Y337 67-293 limits assumed): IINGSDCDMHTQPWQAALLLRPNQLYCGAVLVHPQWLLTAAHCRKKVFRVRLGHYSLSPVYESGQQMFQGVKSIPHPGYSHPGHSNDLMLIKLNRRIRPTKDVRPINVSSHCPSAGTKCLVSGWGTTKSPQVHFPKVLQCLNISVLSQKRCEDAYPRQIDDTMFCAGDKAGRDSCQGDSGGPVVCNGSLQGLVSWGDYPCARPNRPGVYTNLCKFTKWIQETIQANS

| SMILES | inhibition |
| --- | --- |
| O=C(O)COc1ccccc1/C=C1\C(=O)NC(=O)N(CCC2=CCCCC2)C1=O | 0.1% (inactive) |
| O=c1[nH]c(=O)n(Cc2ccccc2)c(O)c1/C=N/Nc1c(F)c(F)c(F)c(F)c1F | 3.18% (inactive) |
| CC(C)n1c(=O)c(C=Nc2ccc(Br)cc2)c(O)n(Cc2ccco2)c1=O | 115% (active) |
| CN(C)CC1Oc2ccccc2OC1(O)c1ccccc1 (stereo not given) | -2.65% (inactive) |
| CC(C)c1ccc(-n2c(O)c(/C=N/N3CCOCC3)c(=O)[nH]c2=S)cc1 | -2.01% (inactive) |

Source: PubChem BioAssay AID873 (PCMD, 2007)
